From ChEMBL document CHEMBL3988442, “University of Dundee, Small-Polar-MMV Screening Library” (2021) come the findings set out here.

Hit rate of the full screen: of about 69,000 compounds, about 420 (0.61%) showed an effect of 50% or more. For the sample, strong results were picked, then their nearest neighbours and some compounds at random.

The target of this test is T1, Histidine--tRNA ligase (Leishmania infantum) (UniProt A4I591).
T1 sequence (whole entry): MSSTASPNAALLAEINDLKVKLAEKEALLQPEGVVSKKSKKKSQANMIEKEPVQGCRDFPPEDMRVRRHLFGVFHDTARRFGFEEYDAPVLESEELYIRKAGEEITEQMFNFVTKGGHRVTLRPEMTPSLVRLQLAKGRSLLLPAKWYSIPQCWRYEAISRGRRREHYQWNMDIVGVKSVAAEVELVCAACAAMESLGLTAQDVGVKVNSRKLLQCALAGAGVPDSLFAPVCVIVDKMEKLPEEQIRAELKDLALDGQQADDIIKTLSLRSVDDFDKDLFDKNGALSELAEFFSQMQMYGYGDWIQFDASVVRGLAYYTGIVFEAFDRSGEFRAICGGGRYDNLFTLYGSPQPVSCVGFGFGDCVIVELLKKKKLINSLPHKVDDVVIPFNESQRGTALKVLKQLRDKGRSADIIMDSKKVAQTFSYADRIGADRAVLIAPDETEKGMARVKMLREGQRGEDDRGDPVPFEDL
Nature of the test: Leishmania infantum Histidine tRNA synthetase (LdHisRS). Conditions: 30 µM. Type of test: functional. Also on record: scale not given: in the data most compounds retested in dose-response had high values.
Turning to `O=C([C@@H]1CC[C@@H]2[C@@H](CCN2CCOCc2ccccc2)O1)N1CCCC1`, the Percent Effect was determined as 16%.

As to `CC(C)=CCN1CCN(C(=O)c2snnc2C)[C@H]2CS(=O)(=O)C[C@H]21`, the Percent Effect was 5%.

Consider `Cc1ncsc1CN1C[C@@H]2CCCO[C@@H]2[C@H](N(C)C(C)C)C1`, for which the Percent Effect came to 14%.

Turning to `c1cncc(NCCNC2CCSCC2)c1`, the Percent Effect turned out to be 8.57%.

As to `CC(C)(C)n1ncc2c1NC(=O)CC2c1c(F)cccc1F` (configuration not stated), the Percent Effect was found to be 26%.

Turning to `Brc1cccc(C2(CNCc3cc[nH]c3)CCOCC2)c1`, the Percent Effect worked out at 40.9%.

Regarding `Cc1nc([C@@H]2C[C@@H]3CCN(C(=O)c4ccnnc4)C[C@H]3O2)sc1C`, the Percent Effect was 18.4%.

On to `Nc1cccnc1N1CCN(c2ccccc2)CC1`, for which the Percent Effect was found to be 8.33%.

For `CN1CCN(Cc2nnc(C3CCN(C(CO)CO)CC3)n2C)CC1`, the Percent Effect is 80.7%.

As for `COC[C@@H]1CC[C@H]2[C@H](CCN2C(=O)c2ccncc2F)O1`, the Percent Effect was found to be 22.6%.

With `Cc1ccc(C(=O)N2CCn3cnc(COCC4CC4)c3C2)cn1`, the Percent Effect turned out to be 15%.

As to `CS(=O)(=O)NC[C@]12COC[C@H]1CN(C(=O)c1cnccn1)C2`, the Percent Effect amounted to -2.65%.

In the case of `Cc1ccc(C(=O)N2C[C@H]3CCC[C@@]3(COc3ccccn3)C2)nc1`, the Percent Effect worked out at 16.4%.

As for `COc1ccc(Oc2cc(CN)ccn2)cc1`, the Percent Effect is 32.5%.

On to `COCCOc1ccc(F)cc1NCc1nc2ccccc2n1C`, for which the Percent Effect came out at 13.2%.

In the case of `NC(=O)CN1C(=O)CO[C@H]2CN(Cc3ccc(Cl)cc3)C[C@H]21`, the Percent Effect was found to be 10.8%.

For the compound `CC(C)CC(=O)N1CC[C@H]2N(C)CC[C@@]2(C(=O)Nc2cccnc2)CC1`, the Percent Effect was 11.7%.

Take `CCn1nc2c(cc1=O)CN(c1ncnc3ccsc13)CC2`: the Percent Effect is 58.6%.

For `CC(C)CC(=O)N1CC[C@@H]2[C@H](CC1)N(S(C)(=O)=O)CCS2(=O)=O`, the Percent Effect was 19.2%.

For `CC(=O)N1CCN(C(=O)Nc2ccc(Cl)cc2)[C@H]2CS(=O)(=O)C[C@H]21`, the Percent Effect came out at 8.2%.

Consider `CCCOCC1CCN(C(=O)Cn2ncc(N3CCCC3)cc2=O)C1` (configuration not stated), for which the Percent Effect was found to be -3.8%.

As to `Cc1noc(C)c1CN1CCO[C@H]2CN(C(=O)C3CCOCC3)C[C@H]21`, the Percent Effect was determined as 7.96%.

In the case of `Cc1occc1C(=O)N1C[C@@H](OCc2cccnc2)[C@H]2OCCC[C@@H]21`, the Percent Effect amounted to 28.2%.

Regarding `CN(C)c1nccc(NCc2cc(-c3ccco3)n[nH]2)n1`, the Percent Effect worked out at 34.3%.

`CC(C)Cc1ccc(S(=O)(=O)Nc2ccc(=O)n(C)c2)cc1`: the Percent Effect stood at 91%.

For `COc1ccc(NC(C)=O)c(N2CCN(C(C)=O)CC2)n1`, the Percent Effect turned out to be 17.3%.

`CC(C)Oc1ncccc1CNC(=O)N1CCC1c1ccccc1` (configuration not stated): the Percent Effect stood at 16.8%.
